Data published in PubChem BioAssay (EPA / NIEHS).
Activity calls are given as the source filed them. How the source made its calls: active means hit-call score of the fitted dose curve at least 0.9, where 1 is the maximum; inactive means score below 0.9.

What was measured:
Details in all cases: mRNA level, 48 h; actives raise or lower the signal
[1] = read-out: Ezrin (EZR), EZR (gene 7430); experiment: LTEA_HepaRG_EZR: Life Technologies and Expression Analysis (LTEA) Assay for Ezrin (EZR) using HepaRG (AID 2283491)
Procedure, shortened: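 Read-out is EZR transcript level by qRT-PCR, normalized to three housekeeping genes and fitted bidirectionally against the DMSO control. Human HepaRG cells received test chemicals for 48 h at eight half-log concentrations up to 100 uM in 0.5% DMSO.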

[2] = read-out: Cytochrome P450 3A7 (Homo sapiens) (UniProt P24462); experiment: LTEA_HepaRG_CYP3A7: Life Technologies and Expression Analysis (LTEA) Assay for CYP3A7 using HepaRG (AID 2283492)
Procedure, shortened: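 Differentiated HepaRG cells in serum-free induction medium exposed 48 h in duplicate to 8-point half-log series from 100 uM top in 0.5% DMSO. CYP3A7 mRNA by qRT-PCR, normalized to ACTB/GAPDH/POLR2A, bidirectional fit versus DMSO.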

CYP3A5 (gene 1577) = experiment: LTEA_HepaRG_CYP3A5: Life Technologies and Expression Analysis (LTEA) Assay for CYP3A5 using HepaRG (AID 2283493)
Procedure, shortened: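 HepaRG plated 48 h, switched to serum-free induction medium, chemicals added 48 h (max 100 uM, half-log, 0.5% DMSO). RNA isolated; CYP3A5 by TaqMan qRT-PCR. Gain/loss vs DMSO.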

[3] = read-out: Fatty Acid-Binding Protein 1 (FABP1), FABP1 (gene 2168); experiment: LTEA_HepaRG_FABP1: Life Technologies and Expression Analysis (LTEA) Assay for Fatty Acid-Binding Protein 1 (FABP1) using HepaRG (AID 2283494)
Procedure, shortened: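 Differentiated human HepaRG cells exposed 48 h in serum-free induction medium to eight half-log concentrations up to 100 uM (0.5% DMSO), duplicate. FABP1 mRNA by qRT-PCR, normalised to ACTB, GAPDH, POLR2A; bidirectional fitting against DMSO.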

[4] = read-out: Cytochrome P450 4A22 (Homo sapiens) (UniProt Q5TCH4); experiment: LTEA_HepaRG_CYP4A22: Life Technologies and Expression Analysis (LTEA) Assay for Cytochrome P450 4A22 (CYP4A22) using HepaRG (AID 2283495)
Procedure, shortened: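 Differentiated HepaRG cells in serum-free induction medium exposed 48 h in duplicate to eight half-log concentrations up to 100 uM in 0.5% DMSO. CYP4A22 mRNA quantified by TaqMan qRT-PCR, normalized to ACTB, GAPDH and POLR2A; bidirectional fit versus DMSO.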

[5] = read-out: Cytochrome P450 7A1 (Homo sapiens) (UniProt P22680); experiment: LTEA_HepaRG_CYP7A1: Life Technologies and Expression Analysis (LTEA) Assay for Cytochrome P450 7A1 (CYP7A1) using HepaRG (AID 2283496)
Procedure, shortened: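 HepaRG cells plated 48 h, then switched to serum-free induction medium and exposed in duplicate for 48 h to 8-point half-log series from 100 uM in 0.5% DMSO. CYP7A1 mRNA by qRT-PCR (TaqMan), normalized to ACTB/GAPDH/POLR2A; bidirectional fit versus DMSO.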

[6] = read-out: Glutathione S-Transferase (GSTA2), GSTA2 (gene 2939); experiment: LTEA_HepaRG_GSTA2: Life Technologies and Expression Analysis (LTEA) Assay for Glutathione S-Transferase (GSTA2) using HepaRG (AID 2283497)
Procedure, shortened: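 Differentiated human HepaRG cells were exposed in duplicate for 48 h in serum-free induction medium, 8 points from 100 uM top in half-log steps, 0.5% DMSO. GSTA2 mRNA was measured by TaqMan qRT-PCR, normalized to ACTB, GAPDH and POLR2A; bidirectional fit versus DMSO.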

[7] = read-out: Glutamate-cysteine ligase catalytic (GCLC), GCLC (gene 2729); experiment: LTEA_HepaRG_GCLC: Life Technologies and Expression Analysis (LTEA) Assay for Glutamate-cysteine ligase catalytic (GCLC) using HepaRG (AID 2283498)
Procedure, shortened: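 Differentiated HepaRG cells exposed 48 h in serum-free induction medium, eight-point half-log series topping at 100 uM in 0.5% DMSO, duplicates. GCLC mRNA by qRT-PCR normalized to ACTB, GAPDH and POLR2A, fitted bidirectionally versus DMSO.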

[8] = read-out: growth arrest and DNA damage 45 (GADD45G), GADD45G (gene 10912); experiment: LTEA_HepaRG_GADD45G: Life Technologies and Expression Analysis (LTEA) Assay for growth arrest and DNA damage 45 (GADD45G) using HepaRG (AID 2283499)
Procedure, shortened: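 Differentiated human HepaRG cells, 48 h post-plating, exposed 48 h in serum-free induction medium to 8 half-log concentrations (top 100 uM, 0.5% DMSO) in duplicate. GADD45G mRNA measured by Fluidigm TaqMan qRT-PCR, normalized to ACTB, GAPDH, POLR2A; bidirectional fit versus DMSO.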

[9] = read-out: Glutamate-cysteine ligase regulatory (GCLM), GCLM (gene 2730); experiment: LTEA_HepaRG_GCLM: Life Technologies and Expression Analysis (LTEA) Assay for Glutamate-cysteine ligase regulatory (GCLM) using HepaRG (AID 2283500)
Procedure, shortened: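 Cells were plated, cultured 48 h, switched to serum-free induction medium, then dosed in duplicate for 48 h at eight half-log concentrations up to 100 uM. RNA was then profiled by qRT-PCR; gain or loss versus DMSO was fitted.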

[10] = read-out: Glutathione S-transferase M3 (GSTM3), GSTM3 (gene 2947); experiment: LTEA_HepaRG_GSTM3: Life Technologies and Expression Analysis (LTEA) Assay for Glutathione S-transferase M3 (GSTM3) using HepaRG (AID 2283501)
Procedure, shortened: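 Differentiated human HepaRG cells were exposed in duplicate for 48 h in serum-free induction medium, 8 points from 100 uM top in half-log steps, 0.5% DMSO. GSTM3 mRNA was measured by TaqMan qRT-PCR, normalized to ACTB, GAPDH and POLR2A; bidirectional fit versus DMSO.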

[11] = read-out: Heat shock 70 kDa protein 1 (HSPA1A), gene 3303; experiment: LTEA_HepaRG_HSPA1A: Life Technologies and Expression Analysis (LTEA) Assay for Heat shock 70 kDa protein 1 (HSPA1A) using HepaRG (AID 2283502)
Procedure, shortened: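 Readout is HSPA1A transcript level by microfluidic qRT-PCR, normalized to three housekeeping genes and analysed for gain or loss of signal relative to 0.5% DMSO. Human HepaRG cultures received test chemicals for 48 h at up to 100 uM.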

[12] = read-out: 3-Hydroxy-3-Methylglutaryl-CoA Synthase 2 (HMGCS2), HMGCS2 (gene 3158); experiment: LTEA_HepaRG_HMGCS2: Life Technologies and Expression Analysis (LTEA) Assay for 3-Hydroxy-3-Methylglutaryl-CoA Synthase 2 (HMGCS2) using HepaRG (AID 2283504)
Procedure, shortened: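 Human HepaRG cells in serum-free induction medium were exposed in duplicate for 48 h to 8-point half-log series from 100 uM top in 0.5% DMSO. HMGCS2 mRNA measured by TaqMan qRT-PCR, normalised to ACTB, GAPDH, POLR2A; bidirectional fit versus DMSO.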

HGF (gene 3082) = experiment: LTEA_HepaRG_HGF: Life Technologies and Expression Analysis (LTEA) Assay for Hepatocyte Growth Facto (HGF) using HepaRG (AID 2283505)
Procedure, shortened: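 Differentiated HepaRG cells in serum-free induction medium exposed 48 h in duplicate, 8 half-log concentrations from 100 uM in 0.5% DMSO. HGF mRNA by qRT-PCR, normalised to ACTB, GAPDH, POLR2A; bidirectional fitting.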

[13] = read-out: Insulin Like Growth Factor 1 (IGF1), IGF1 (gene 3479); experiment: LTEA_HepaRG_IGF1: Life Technologies and Expression Analysis (LTEA) Assay for Insulin Like Growth Factor 1 (IGF1) using HepaRG (AID 2283506)
Procedure, shortened: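 HepaRG, plated 48 h, then switched to serum-free induction media; test chemical 8-pt half-log from 100 uM (0.5% DMSO), duplicate, 48 h. Lysis in RLT, TaqMan qRT-PCR, norm. ACTB/GAPDH/POLR2A. Bidirectional fit vs DMSO.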

[14] = read-out: Intercellular Adhesion Molecule 1 (ICAM1), ICAM1 (gene 3383); experiment: LTEA_HepaRG_ICAM1: Life Technologies and Expression Analysis (LTEA) Assay for Intercellular Adhesion Molecule 1 (ICAM1) using HepaRG (AID 2283507)
Procedure, shortened: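 Differentiated human HepaRG cells in serum-free induction medium exposed 48 h in duplicate to 8 half-log concentrations (top 100 uM, 0.5% DMSO). ICAM1 mRNA quantified by TaqMan qRT-PCR, normalized to ACTB, GAPDH and POLR2A; bidirectional fitting versus DMSO.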

[15] = read-out: Insulin-like growth factor-binding protein 1 (IGFBP1), IGFBP1 (gene 3484); experiment: LTEA_HepaRG_IGFBP1: Life Technologies and Expression Analysis (LTEA) Assay for Insulin-like growth factor-binding protein 1 (IGFBP1) using HepaRG (AID 2283508)
Procedure, shortened: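 HepaRG cells, plated 48 h then switched to serum-free induction medium, exposed in duplicate for 48 h to 8-point half-log series from 100 uM in 0.5% DMSO. mRNA measured by qRT-PCR, normalized to ACTB/GAPDH/POLR2A; bidirectional fit versus DMSO.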

[16] = read-out: Interleukin 6 (IL6), IL6 (gene 3569); experiment: LTEA_HepaRG_IL6: Life Technologies and Expression Analysis (LTEA) Assay for Interleukin 6 (IL6) using HepaRG (AID 2283509)
Procedure, shortened: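 HepaRG cells exposed in duplicate for 48 h to eight half-log concentrations, top 100 uM, in 0.5% DMSO serum-free induction medium. mRNA measured by qRT-PCR, normalized to ACTB, GAPDH and POLR2A. Bidirectional fit versus DMSO.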

[17] = read-out: Interleukin 6 Receptor (IL6R), IL6R (gene 3570); experiment: LTEA_HepaRG_IL6R: Life Technologies and Expression Analysis (LTEA) Assay for Interleukin 6 Receptor (IL6R) using HepaRG (AID 2283510)
Procedure, shortened: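 Readout is IL6R transcript level by TaqMan qRT-PCR, normalized to three housekeeping genes and fitted bidirectionally against 0.5% DMSO controls. Human HepaRG cells received chemicals for 48 h in serum-free induction medium, highest concentration 100 uM.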

[18] = read-out: Hypoxia-inducible factor 1-alpha (Homo sapiens) (UniProt Q16665); experiment: LTEA_HepaRG_HIF1A: Life Technologies and Expression Analysis (LTEA) Assay for Hypoxia-inducible factor 1 (HIF1A) Trancription factor using HepaRG (AID 2283503)
Procedure, shortened: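 Differentiated HepaRG cells in serum-free induction medium exposed 48 h, in duplicate, to 8-point half-log series from 100 uM in 0.5% DMSO. HIF1A mRNA measured by TaqMan qRT-PCR, normalized to ACTB/GAPDH/POLR2A, fitted bidirectionally versus DMSO.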

Measured: AC50

Sequence of Hypoxia-inducible factor 1-alpha (Homo sapiens) (Q16665 whole entry, looked up): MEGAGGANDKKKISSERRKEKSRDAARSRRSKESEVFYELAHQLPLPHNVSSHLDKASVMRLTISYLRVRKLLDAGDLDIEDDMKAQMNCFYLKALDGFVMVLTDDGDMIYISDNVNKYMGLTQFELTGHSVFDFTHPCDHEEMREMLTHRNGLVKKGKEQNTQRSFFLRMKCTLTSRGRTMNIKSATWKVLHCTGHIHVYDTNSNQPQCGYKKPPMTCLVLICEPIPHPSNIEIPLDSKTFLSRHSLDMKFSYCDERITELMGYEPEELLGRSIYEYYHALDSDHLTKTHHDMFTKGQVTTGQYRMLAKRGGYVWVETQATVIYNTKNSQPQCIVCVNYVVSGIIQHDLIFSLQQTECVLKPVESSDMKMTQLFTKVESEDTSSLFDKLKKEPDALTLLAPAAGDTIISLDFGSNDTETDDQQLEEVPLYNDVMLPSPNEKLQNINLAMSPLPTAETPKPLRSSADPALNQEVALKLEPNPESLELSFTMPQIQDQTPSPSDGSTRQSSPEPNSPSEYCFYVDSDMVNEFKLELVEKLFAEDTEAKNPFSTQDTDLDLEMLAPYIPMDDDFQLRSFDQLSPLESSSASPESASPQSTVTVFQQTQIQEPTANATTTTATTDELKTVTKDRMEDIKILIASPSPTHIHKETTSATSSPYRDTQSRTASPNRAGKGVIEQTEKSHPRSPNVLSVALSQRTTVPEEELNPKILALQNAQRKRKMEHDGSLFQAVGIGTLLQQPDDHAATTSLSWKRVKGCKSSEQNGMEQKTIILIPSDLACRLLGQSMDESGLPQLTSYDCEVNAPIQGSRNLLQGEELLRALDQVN
Sequence of Cytochrome P450 3A7 (Homo sapiens) (P24462 whole entry, looked up): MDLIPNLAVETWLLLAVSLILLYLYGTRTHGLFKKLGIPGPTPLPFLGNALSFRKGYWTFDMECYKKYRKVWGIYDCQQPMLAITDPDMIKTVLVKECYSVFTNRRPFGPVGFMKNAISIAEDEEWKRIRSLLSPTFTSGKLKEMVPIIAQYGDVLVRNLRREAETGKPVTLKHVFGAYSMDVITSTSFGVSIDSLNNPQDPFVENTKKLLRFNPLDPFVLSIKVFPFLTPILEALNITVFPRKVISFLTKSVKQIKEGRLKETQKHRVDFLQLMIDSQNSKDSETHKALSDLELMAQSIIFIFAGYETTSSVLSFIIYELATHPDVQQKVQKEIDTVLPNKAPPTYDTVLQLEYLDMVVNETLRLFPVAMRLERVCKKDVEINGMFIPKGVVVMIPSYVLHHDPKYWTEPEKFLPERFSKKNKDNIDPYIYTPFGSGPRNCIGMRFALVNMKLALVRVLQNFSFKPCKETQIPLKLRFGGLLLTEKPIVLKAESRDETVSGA

CC(O)CN(CCN(CC(C)O)CC(C)O)CC(C)O (stereo not given)
active: CYP3A5 (gene 1577) 12.4 µM | [6] 12.5 µM
not listed: [18]
inactive: all other assays above

O=C(O)c1cccc(Oc2ccccc2)c1
active: [3] 50 µM
not listed: [9] | [11] | [16]
inactive: all other assays above

COc1cccc(-c2ccc(/C=C\CN3CCCCCC3)cc2Cl)c1
inactive: [7] | HGF (gene 3082) | [17]
active: [1] 45.2 µM | [2] 81.9 µM | CYP3A5 (gene 1577) 8.98 µM | [3] 84.1 µM | [4] 84.4 µM | [5] 69.2 µM | [6] 71 µM | [8] 45.2 µM | [10] 79.1 µM | [11] 67.9 µM | [18] 83 µM | [12] 83.9 µM | [13] 66.7 µM | [14] 75.7 µM | [15] 74.5 µM | [16] 74.8 µM

CCOCCO
not listed: [3] | [9] | [11]
inactive: all other assays above

Nc1nc2ncc(CNc3ccc(C(=O)N[C@@H](CCC(=O)O)C(=O)O)cc3)nc2c(=O)[nH]1
not listed: [7] | [16] | [18]
inactive: all other assays above

CCOCCOCCOCCO
not listed: [3]
inactive: all other assays above

CC(C)CCCCCCOC(=O)c1ccc(C(=O)OCCCCCCC(C)C)c(C(=O)OCCCCCCC(C)C)c1
not listed: [7] | [11] | [16]
inactive: all other assays above
